Screens as filed in PubChem BioAssay.
Bead autofluor = counter-screen for toxin protease inhibitors: compound fluorescence. fluorescence intensity (test concentration not listed). 360,000 tested, 3.1% active. compound autofluorescence counterscreen, microsphere flow cytometry; active compounds read high. AID 624483; in the data active = fluorescence intensity above about 16000; inconclusive = no clear call, values can overlap the other calls
BoNT-F LC inh = inhibitors of Botulinum neurotoxin F light chain protease; Multiplex microsphere protease cleavage assay, flow cytometry; inhibition, % at 10 µM; 360,000 tested, 0.22% active; in the data active = inhibition above about 35%, passing the limit was not always enough; inconclusive = no clear call, values can overlap the other calls
PriA SSB inh = inhibitors of Klebsiella pneumoniae PriA binding to SSB C-terminal tail. AlphaScreen SSBct-PriA binding, biotinylated peptide. inhibition, % at 33 µM. 430,000 tested, 0.6% active. AID 1272365; in the data active = inhibition mostly above about 37%, no sharp cut-off; inactive = mostly below about 20%
BoNT A protease = BoNT A light chain protease inhibition; multiplex microsphere protease substrate cleavage, flow cytometry; inhibition, % at 10 µM; 360,000 tested, 0.17% active; AID 588499
Anthrax LF prot = anthrax lethal factor protease inhibition | 360,000 tested, 0.12% active | inhibition, % at 10 µM | AID 588501 | P15917 | multiplex microsphere protease cleavage assay, LF
Target sequence (P15917 whole entry, looked up): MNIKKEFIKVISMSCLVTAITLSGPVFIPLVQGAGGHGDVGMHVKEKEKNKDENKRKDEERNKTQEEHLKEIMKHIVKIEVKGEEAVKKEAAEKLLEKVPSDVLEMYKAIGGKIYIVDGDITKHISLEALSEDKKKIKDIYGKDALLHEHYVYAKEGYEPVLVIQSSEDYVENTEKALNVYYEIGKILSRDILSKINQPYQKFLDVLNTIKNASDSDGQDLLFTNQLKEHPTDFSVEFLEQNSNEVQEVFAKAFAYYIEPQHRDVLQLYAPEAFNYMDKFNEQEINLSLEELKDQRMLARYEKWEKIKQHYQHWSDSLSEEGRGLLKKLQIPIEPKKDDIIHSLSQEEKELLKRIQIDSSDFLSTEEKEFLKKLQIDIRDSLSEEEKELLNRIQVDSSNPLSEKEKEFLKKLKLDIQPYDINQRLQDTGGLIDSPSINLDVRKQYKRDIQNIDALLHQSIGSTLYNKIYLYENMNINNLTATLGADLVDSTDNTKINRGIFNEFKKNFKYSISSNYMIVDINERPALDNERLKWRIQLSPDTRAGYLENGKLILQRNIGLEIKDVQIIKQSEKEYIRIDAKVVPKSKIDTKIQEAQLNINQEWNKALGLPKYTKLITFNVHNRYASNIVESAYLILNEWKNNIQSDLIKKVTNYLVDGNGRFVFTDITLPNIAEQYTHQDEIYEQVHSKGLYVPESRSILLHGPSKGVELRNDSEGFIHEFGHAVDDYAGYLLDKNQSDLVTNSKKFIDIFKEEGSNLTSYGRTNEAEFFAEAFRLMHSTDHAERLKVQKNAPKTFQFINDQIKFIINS
Numbers stand for hits. A selection: hits, their analogues and other compounds. The true share with any hit is near 3.1%. Cut-off read from the data, not from the text of the source, unless noted: active = inhibition above about 30%; inconclusive = no clear call, values can overlap the other calls; inactive = below that.

Screening CCOc1ccc(-c2cn3c(CC(=O)NCCc4ccccc4OC)csc3n2)cc1 returned PriA SSB inh inactive.
For COc1ccc(N2CCN(C(=O)CSc3nnc4c(C)cc5cc(C)ccc5n34)CC2)cc1 the results were Bead autofluor 23987, BoNT-F LC inh inactive, PriA SSB inh inactive, BoNT A protease inactive and Anthrax LF prot inactive.
`COc1ccc(CCC(=O)NCC2CCN(C3CCCC3)CC2)cc1` gave PriA SSB inh inactive.
CN(C(=O)CSc1nc2c(c(=O)[nH]1)CCCC2)C1CCCCC1 was read as Bead autofluor 20234, BoNT-F LC inh inactive, PriA SSB inh inactive, BoNT A protease inconclusive and Anthrax LF prot inactive.
`COc1ccc(N2CCN(C(=O)c3ccc(CNS(=O)(=O)c4ccc(C)cc4)cc3)CC2)cc1` gave Bead autofluor inactive, BoNT-F LC inh inactive, PriA SSB inh inactive, BoNT A protease inactive and Anthrax LF prot inactive.
Screening COc1ccc(NC(=O)CN2CCN(c3cc(Cl)ccc3Cl)CC2)cc1 returned PriA SSB inh inactive.
For COc1ccc(-c2cn3c(C(=O)Nc4ccc5c(c4)OCCO5)csc3n2)cc1 the results were PriA SSB inh active.
For COc1ccc(C(=O)Nc2nnc(S(=O)(=O)N3CCCCCC3)s2)cc1OC the results were Bead autofluor inactive, BoNT-F LC inh inactive, PriA SSB inh 82, BoNT A protease inactive and Anthrax LF prot inactive.
For c1ccc(OCc2nn3c(-c4ccncc4)nnc3s2)cc1 the results were Bead autofluor 21442, BoNT-F LC inh inactive, PriA SSB inh inactive, BoNT A protease inactive and Anthrax LF prot inactive.
For CC(=O)Nc1cc(C(N)=O)c(Cl)cc1Cl the results were Bead autofluor inconclusive, BoNT-F LC inh inactive, PriA SSB inh inactive, BoNT A protease inconclusive and Anthrax LF prot inactive.
For O=C(c1cc2nc(-c3ccccc3)cc(C(F)(F)F)n2n1)N1CCOCC1 the results were Bead autofluor 21930, BoNT-F LC inh inactive, PriA SSB inh inactive, BoNT A protease inactive and Anthrax LF prot inactive.
For O=C(NN=Cc1cc(Cl)ccc1O)c1ccncc1 the results were PriA SSB inh 67.1.
Screening C=CCn1c(-c2cccc3ccccc23)n[nH]c1=S returned Bead autofluor 21011, BoNT-F LC inh inactive, PriA SSB inh inactive, BoNT A protease inactive and Anthrax LF prot inactive.
Screening Cc1ccc(OCC(=O)Nc2ccc3c(c2)nc2n3CCOC2)cc1 returned Bead autofluor 20169, BoNT-F LC inh inactive, PriA SSB inh inactive, BoNT A protease inconclusive and Anthrax LF prot inactive.
O=C(CN(CC1CCCO1)S(=O)(=O)c1ccc(S(=O)(=O)NC2CC2)cc1)Nc1ccccc1 (stereo unspecified) was read as Bead autofluor inactive, BoNT-F LC inh inactive, PriA SSB inh inactive, BoNT A protease inactive and Anthrax LF prot inactive.
Screening O=C(CSc1nnc2c(Cl)cc(C(F)(F)F)cn12)Nc1ccc2c(c1)OCO2 returned Bead autofluor 20358, BoNT-F LC inh inactive, PriA SSB inh inactive, BoNT A protease inconclusive and Anthrax LF prot inactive.
CCCCCn1c(NS(=O)(=O)c2ccccc2)c(S(=O)(=O)c2ccc(C)cc2)c2nc3ccccc3nc21 was read as PriA SSB inh 76.
`O=C(CCc1ccc(Oc2cc([N+](=O)[O-])cc([N+](=O)[O-])c2)cc1)N1CCCCCC1` gave Bead autofluor inactive, BoNT-F LC inh inactive, PriA SSB inh 38.8, BoNT A protease inactive and Anthrax LF prot inactive.
Screening C=CCn1c(CNC(=O)c2ccco2)nnc1SCC(=O)N1c2ccccc2Sc2ccccc21 returned Bead autofluor 18468, BoNT-F LC inh inactive, PriA SSB inh inactive, BoNT A protease inactive and Anthrax LF prot inactive.
`O=C(c1nc2ccccc2s1)N1CCC(Oc2cccc3cccnc23)CC1` gave PriA SSB inh inactive.
For C=CCn1cnc2c(c1=O)c1nc3ccccc3nc1n2N=Cc1ccccn1 the results were PriA SSB inh inactive.
`O=C(CCc1ccc(C(F)(F)F)cc1)Nc1cccc(N2CCCCC2=O)c1` gave PriA SSB inh inactive.
For COc1ccc(-c2cc(CNC(=O)CCc3c(C)noc3C)no2)cc1 the results were PriA SSB inh inactive.
Screening Cn1nc(-c2ccc(F)cc2)cc1C(=O)NCCc1csc(-c2ccc(F)cc2)n1 returned PriA SSB inh inactive.
Screening C=CCN(CC=C)Cc1c(C)[nH]c2c(C)c(C)ccc2c1=O returned Bead autofluor inactive, BoNT-F LC inh inactive, PriA SSB inh inactive, BoNT A protease inactive and Anthrax LF prot inactive.
COc1ccccc1/C=C/C=C1\Oc2c(ccc(O)c2CN2CCN(CCO)CC2)C1=O was read as Bead autofluor inactive, BoNT-F LC inh inactive, PriA SSB inh inactive, BoNT A protease 31 and Anthrax LF prot inactive.
COc1cccc(/C=N/n2c(CO)nc3ccccc32)c1OC was read as Bead autofluor 21345, BoNT-F LC inh inactive, BoNT A protease inconclusive and Anthrax LF prot inactive.
For O=C(Nc1nnc(-c2ccc(Cl)s2)o1)c1ccc(C(=O)c2ccccc2)cc1 the results were PriA SSB inh inactive.
Screening O=S(=O)(Nc1cccc2cccnc12)c1ccccc1 returned Bead autofluor inactive, BoNT-F LC inh inactive, PriA SSB inh inactive, BoNT A protease inactive and Anthrax LF prot inactive.
For O=C(Nc1nnc(-c2ccccc2Cl)o1)C1CC(=O)N(c2ccccc2)C1 (stereo unspecified) the results were PriA SSB inh 46.
For O=[N+]([O-])c1cc(O)c2ncccc2c1 the results were PriA SSB inh 84.
Screening CC(=O)Nc1ccc(S(=O)(=O)n2ccnc2)cc1 returned PriA SSB inh inactive.
CCCCCCCCn1c(NS(=O)(=O)c2ccc(C)cc2)c(S(=O)(=O)c2ccccc2)c2nc3ccccc3nc21 was read as PriA SSB inh inactive.
For Cc1noc(C)c1COC(=O)c1cc2c(C)nn(-c3ccc(F)cc3)c2s1 the results were Bead autofluor inactive, BoNT-F LC inh inactive, PriA SSB inh inactive, BoNT A protease inactive and Anthrax LF prot inactive.
NC(=O)c1sc2nc(N3CCCCC3)c3c(c2c1N)CCCC3 was read as Bead autofluor 16416, BoNT-F LC inh inactive, PriA SSB inh inactive, BoNT A protease inactive and Anthrax LF prot inactive.
CN(C)CCN(C(=O)c1ccccc1)c1nc2ccc(F)cc2s1 was read as PriA SSB inh inactive.
For COC(=O)c1ccc(OCC(=O)c2ccc(O)cc2O)cc1 the results were Bead autofluor 24431, BoNT-F LC inh inactive, PriA SSB inh inactive, BoNT A protease inactive and Anthrax LF prot inactive.
CCOCCCNC(=O)c1[nH]c(C)c(C(C)=O)c1C was read as Bead autofluor inactive, BoNT-F LC inh inactive, PriA SSB inh inactive, BoNT A protease inactive and Anthrax LF prot inactive.
Screening CC1CCCCC1N1CN=C(Nc2nc3ccccc3s2)NC1 (stereo unspecified) returned Bead autofluor 23381, BoNT-F LC inh inactive, PriA SSB inh inactive, BoNT A protease inactive and Anthrax LF prot inactive.
For Cc1ccc(C(=O)Nc2nc(=O)n(C)s2)cc1 the results were Bead autofluor 22548, BoNT-F LC inh inactive, PriA SSB inh inactive, BoNT A protease inconclusive and Anthrax LF prot inactive.
Screening COc1ccc(C2=NOC(COc3ccc4c(C)cc(=O)oc4c3)C2)c(OC)c1 (stereo unspecified) returned Bead autofluor inactive, BoNT-F LC inh inactive, PriA SSB inh inactive, BoNT A protease inactive and Anthrax LF prot inconclusive.
